Here are results for 96 compounds from PubChem BioAssay AID1159607 (Small Molecule Screening Facility, UW Madison, 2016).

Structures are written as SMILES. Hit rate of the full screen: of about 70,000 compounds, about 400 (0.57%) were called active. The entries come from a sample that favours actives as a whole. Unmarked numbers belong to inactive results. Cut-off read from the data, not from the text of the source: active = FP signal below about 40; inactive = the rest.

The assay has as its system RMI core complex (RMI1/RMI2) binding to FANCM MM2 peptide, human. Description: disruptors of RMI1/RMI2 association with MM2 peptide – biochemical, fluorescence polarization, human, primary screen (AID 1159607). As to conditions: RMI core complex with F-MM2 peptide, at 33 µM, active compounds read low.
Consider `COc1cc(-c2nnc(NC(=O)c3ccc([N+](=O)[O-])cc3)o2)cc(OC)c1OC`, for which the FP signal (polarization) is 54.

For `COc1ccc(-c2cc(-c3cccs3)nc3sc(C(N)=O)c(N)c23)cc1`, the FP signal (polarization) is 33 (active). With `COC1C=CC23c4cc5c(cc4CN(CC2O)[C@@H]3C1)OCO5` (stereo partly specified), the FP signal (polarization) was 63.

With `Cn1nccc1-c1nnc(NC(=O)c2c(F)cccc2Cl)o1`, the FP signal (polarization) is 75. Consider `COc1ccc(OC)c(-c2cc3ccc(O)c(CN4CCN(C)CC4)c3oc2=O)c1`, for which the FP signal (polarization) is 37 (active). As for `SCCc1nc2ccccc2[nH]1`, the FP signal (polarization) is 63.

In the case of `CC(C)Oc1ccc(C(=O)NCC(c2ccsc2)N2CCCCCC2)cc1` (stereo unspecified), the FP signal (polarization) was 75. On to `Cc1c(NC(=S)Nc2ccc3c(c2)OCO3)c(=O)n(-c2ccccc2)n1C`, for which the FP signal (polarization) is 59. In the case of `O=C(Nc1ccc(Br)cc1)Nc1c[nH]c2ccccc12`, the FP signal (polarization) is 56. Regarding `COC(=O)c1c(N2C(=O)C3ON(c4ccc(Cl)cc4)C(c4ccco4)C3C2=O)sc(C)c1C` (stereo unspecified), the FP signal (polarization) is 25 (active). `Cc1cc(C)c2nc(N(CCN(C)C)C(=O)/C=C/c3cccs3)sc2c1`: the FP signal (polarization) is 92.

`CCC(CC)C(=O)Nc1nnc(SCc2cc(=O)c(OC(=O)c3ccc(S(=O)(=O)N(CC)CC)cc3)co2)s1`: the FP signal (polarization) is 53.

As to `O=C(Cc1csc(Nc2ccccc2)n1)NCc1ccccc1Cl`, the FP signal (polarization) is 63. For `CCOc1ccc(NC(=O)CC(NCCc2ccc(OC)cc2)C(=O)O)c([N+](=O)[O-])c1` (stereo unspecified), the FP signal (polarization) is 51.

For the compound `Cc1noc(NS(=O)(=O)c2ccc(N/C=C(\C#N)c3nc4ccccc4n3C)cc2)c1C`, the FP signal (polarization) was 68. For `COc1ccc(NC(=O)c2c(F)cccc2F)cc1N1CCCCC1=O` the value was 54. As for `CCOC(=O)N1CCc2c(sc(NC(=O)CSc3ccccc3)c2C(N)=O)C1`, the FP signal (polarization) was 67. In the case of `Cc1nc2c(=S)[nH]nc(-c3ccccc3)c2s1`, the FP signal (polarization) was 68. Regarding `CCCC(=O)Nc1cc(-c2cn3nc(OC)ccc3n2)ccc1OC`, the FP signal (polarization) is 70.

Take `CCOC(=O)c1ccc2nc(NC(=O)/C=C/c3ccccc3Cl)sc2c1`: the FP signal (polarization) was 62.

For the compound `COc1cn(CC(=O)Nc2cccc(F)c2)c(CN2CCN(c3ccccc3)CC2)cc1=O`, the FP signal (polarization) is 54. Regarding `Cn1nc(-c2ccc3ccccc3c2)c(=O)n(C)c1=S`, the FP signal (polarization) is 50. For the compound `O=C(CSc1nnc(NC(=O)c2c(F)cccc2Cl)s1)Nc1ccc(Br)cc1`, the FP signal (polarization) is 61. As for `CCCC(=O)Oc1c(Cl)cc(N(C(=O)CCC)S(=O)(=O)c2ccc(C)cc2)cc1Cl`, the FP signal (polarization) was 50.

In the case of `O=C(Cn1cc(-c2nnc(-c3ccccc3)o2)c2ccccc21)N1CCCC1`, the FP signal (polarization) is 130. Consider `COc1ccc(C)c2sc(N(Cc3cccnc3)C(=O)/C=C/c3ccccc3)nc12`, for which the FP signal (polarization) was 55. Regarding `Cc1nc2sc(C)c(C)n2c(=O)c1NC(=O)c1c(F)cccc1Cl`, the FP signal (polarization) was 66. For `CSc1cccc(NC(=O)C(=O)NCCc2ccccc2)c1`, the FP signal (polarization) was 65.

As to `NC(=O)c1c(NC(=O)CCSc2ccc(Cl)cc2)sc2c1CCCCC2`, the FP signal (polarization) was 102. With `N#CC(c1ccccc1)N1CCSCC1` (stereo unspecified), the FP signal (polarization) was 56. Regarding `Nc1cc(=O)[nH]c(SCC(=O)Nc2ccc(S(N)(=O)=O)cc2)n1`, the FP signal (polarization) was 61. On to `CS(=O)(=O)NCC(c1ccco1)N1CCOCC1` (stereo unspecified), for which the FP signal (polarization) is 57. For `COc1ccc2oc(-c3csc(NC(=O)C4COc5ccccc5O4)n3)cc2c1` (stereo unspecified) the value was 66; for `Cc1ccccc1OCCCn1c(C2CC(=O)N(C(C)(C)C)C2)nc2ccccc21` (stereo unspecified), 69; for `COc1ccc(Cl)c2sc(NNC(=O)c3ccc(S(=O)(=O)N4CCc5ccccc5C4)cc3)nc12`, 11 (active).

`O=C(CC1CCCCN1S(=O)(=O)c1ccc(F)cc1)NCc1ccc2c(c1)OCO2` (stereo unspecified): the FP signal (polarization) was 68. Take `CCSc1cccc(C(=O)Nc2ccc3nc(C)sc3c2)c1`: the FP signal (polarization) is 80. In the case of `CCc1cc(C(=O)c2ccc(OC)cc2)c(NC(=O)CN2CCN(C)CC2)s1`, the FP signal (polarization) was 69.

For `NC(=O)c1cnn(-c2ccccc2)c1N`, the FP signal (polarization) was 55. With `COc1ccc(CCS(=O)(=O)Nc2ccc3c(c2)N(C)C(=O)C(C)(C)CO3)cc1`, the FP signal (polarization) was 67.

Turning to `O=C(Cn1c2c(c(=O)n(C3CCCCC3)c1=O)CCC2)Nc1ccc2c(c1)OCCO2`, the FP signal (polarization) was 58. With `COc1ccc(-c2nnc(NC(=O)/C=C/c3ccccc3Cl)o2)c(OC)c1`, the FP signal (polarization) is 35 (active). Turning to `O=C(NCC1CCN(Cc2cccs2)CC1)c1ccco1`, the FP signal (polarization) was 72. `COc1ccccc1CCNC(=O)C(=O)NC1CCCCCC1`: the FP signal (polarization) was 51.

For `Cn1c(SCC(=O)NCc2ccc(F)cc2)nc2cc(-c3ccccc3)sc2c1=O`, the FP signal (polarization) was 104.

With `COc1ccc2nc(-c3ccc(OC)c(NC(=O)c4ccccc4Cl)c3)cn2n1`, the FP signal (polarization) is 13 (active).

Regarding `COc1cn(CC(=O)Nc2ccc(C)cc2C)c(CSc2nnnn2C)cc1=O`, the FP signal (polarization) was 52. Regarding `O=C(CC1CCCCN1S(=O)(=O)c1cccs1)Nc1ncccn1` (stereo unspecified), the FP signal (polarization) was 69. Regarding `CCOC(=O)c1c(NC(=O)c2ccc(C(=O)OC)cc2)sc2c1CCC2`, the FP signal (polarization) is 75.

Consider `CC1CCCCC1NC(=O)C(=O)c1cn(CC(=O)N2CCCCC2)c2ccccc12` (stereo unspecified), for which the FP signal (polarization) was 56.

`CCCc1cc(=O)[nH]c2nnc(SCC(=O)Nc3nc4ccc(C)cc4s3)n12`: the FP signal (polarization) was 47.

For the compound `Clc1ccc(C=Nc2cccnc2)c(Cl)c1`, the FP signal (polarization) was 63. Turning to `NNC(=O)c1cccnc1N`, the FP signal (polarization) is 51. As for `CN1C(=O)c2ccc(NC(=O)c3ccn(C)n3)cc2C1=O`, the FP signal (polarization) was 71.

Turning to `O=C(CSc1nnc(CNC(=O)c2ccc(F)cc2)o1)Nc1ccc2c(c1)OCO2`, the FP signal (polarization) was 57. Turning to `O=C(O)CCNC(=S)Nc1ccc(F)c(Cl)c1`, the FP signal (polarization) was 54. `CC1=NN(c2ccccc2)C(=O)C1=Cc1c(C)[nH]n(-c2ccccc2)c1=O`: the FP signal (polarization) is 53. As to `COC(=O)c1cc(OC)c(OC)cc1NC(=O)C1Cc2ccccc2C(=O)O1` (stereo unspecified), the FP signal (polarization) was 56. Turning to `CCOC(=O)c1sc(NC(=O)c2ccc(-c3ccccc3)cc2)nc1-c1ccccc1`, the FP signal (polarization) is 57. With `CSc1ccc2nc(NC(=O)c3ccc(S(=O)(=O)N4CCc5ccccc5C4)cc3)sc2c1`, the FP signal (polarization) is 70.

In the case of `CC1=NN(CCN2CCCCC2)c2nc3c(c(=O)n(CCN4CCCCC4)c(=O)n3C)n2C1C` (stereo unspecified), the FP signal (polarization) is 65. `CC(=O)c1cccc(NC(=O)CSc2cc(C)c3ccccc3n2)c1`: the FP signal (polarization) is 77. On to `CCn1nc(C(=O)Nc2cc(C)nn2-c2nc3ccc(OC)cc3s2)cc1C`, for which the FP signal (polarization) is 71. With `CCOC(=O)c1nn(-c2ccccc2C)c(=O)cc1NCCC(c1ccccc1)c1ccccc1`, the FP signal (polarization) was 54.

As to `CCCc1cc(=O)n(CC(=O)Nc2ccccc2F)cn1`, the FP signal (polarization) is 65. Consider `Nc1ccc2c(c1)N(C(=O)c1ccccc1)CCC2`, for which the FP signal (polarization) was 68. With `N#CC(C#N)=C1SCN(c2cccc(Cl)c2)CS1` the figure was -20 (active); with `COc1ccc(-c2csc3c(=O)n(Cc4ccccc4Cl)cnc23)cc1`, 63. For `COc1cccn(Cc2n[nH]c(=S)n2C)c1=O` the value was 59. Consider `CCOC(=O)c1ccc(NC(=O)CSc2nnc(NC(=O)COc3ccc(Cl)cc3Cl)s2)cc1`, for which the FP signal (polarization) was 62. Take `Cn1nc(-c2cccc(NC(=O)c3ccccc3C(F)(F)F)c2)ccc1=O`: the FP signal (polarization) was 56. With `CCOC(=O)Cn1c(=NC(=O)c2ccnn2C)sc2cc(C(C)C)ccc21` the figure was 69; with `COc1ccc(CCNC(=O)c2cccc(NS(=O)(=O)c3cccc(F)c3)c2)cc1OC`, 72.

On to `O=C(/C=C/c1cccc(F)c1)c1cccs1`, for which the FP signal (polarization) is 64. With `O=C(NCCc1ccccc1)NCC(c1ccsc1)N1CCOCC1` (stereo unspecified), the FP signal (polarization) was 64. As for `COc1ccc(S(=O)(=O)Nc2ccccc2C(=O)O)cc1C`, the FP signal (polarization) is 62. Take `Cc1ccc(S(=O)(=O)Nc2ccc3c(c2)C(=O)NCCO3)c(C)c1`: the FP signal (polarization) is 64.

`CCCOc1ccc(S(=O)(=O)N2CCN(c3ccc(F)cc3)CC2)cc1C`: the FP signal (polarization) was 66.

As for `Cc1cccnc1N=Cc1cc(Cl)cc(Cl)c1O`, the FP signal (polarization) is 29 (active). For `C=CCn1c(SCC(=O)c2ccc3c(c2)OCO3)nc2scc(-c3ccco3)c2c1=O` the value was 120; for `COc1ccc(-c2nc(NC(=O)c3cccc(NS(=O)(=O)c4ccccc4)c3)sc2C)cc1`, 52; for `CCOC(=O)N1CCN(C(=O)COc2coc(CN3CCc4ccccc43)cc2=O)CC1`, 57.

As to `CCn1cc(C(=O)N2CCN(Cc3cc(C)ccc3C)CC2)c2nn(-c3ccccc3)c(=O)c-2c1`, the FP signal (polarization) was 64. With `O=C(Nc1cc2ccccc2cc1NC(=O)c1ccc(N2C(=O)CCC2=O)cc1)c1ccc(N2C(=O)CCC2=O)cc1`, the FP signal (polarization) is 57. With `Cc1cccc(NC(=O)Nc2ccc(Nc3ccc(-n4cccn4)nn3)cc2)c1C`, the FP signal (polarization) was 85. For the compound `Cc1ccc(C(=O)CSc2nnc3ccc4ccccc4n23)cc1C`, the FP signal (polarization) was 75. As for `CCCCOc1ccccc1-c1cc2c(SCC(=O)Nc3ccc(NC(C)=O)cc3)nccn2n1`, the FP signal (polarization) was 70. In the case of `COc1ccccc1CCNC(=O)Cc1csc(Nc2ccc(F)cc2)n1`, the FP signal (polarization) is 65. As for `O=C(Cn1nc(-c2ccc(F)cc2)c2sc(N3CCCC3)nc2c1=O)Nc1ccc(F)cc1F`, the FP signal (polarization) is 92. Regarding `O=C1CCc2cc(S(=O)(=O)NCc3ccco3)cc3c2N1CCC3`, the FP signal (polarization) is 54.

Consider `N/C(CS(=O)(=O)c1ccc(Cl)cc1)=N/O`, for which the FP signal (polarization) is 56. As for `O=S(=O)(c1cccnc1)N1CCN(c2ccc(-c3cccs3)nn2)CC1`, the FP signal (polarization) was 69. Regarding `CS(=O)(=O)c1ccc(Nc2nc(C(=O)NC3CC3)cs2)cc1`, the FP signal (polarization) is 62. Consider `Cc1ccc2c(c1)N(C(=O)Cn1nc3ccc(S(=O)(=O)C(C)(C)C)nn3c1=O)CCO2`, for which the FP signal (polarization) was 64. With `O=C(COc1ccc(Cl)cc1)Nc1ccc2c(c1)C(=O)NCCO2`, the FP signal (polarization) is 60. For the compound `Cc1cc(NC(=O)/C=C/c2ccccc2)n(C(C)C)n1`, the FP signal (polarization) was 67.
